Screens as filed in PubChem.
D2 ag-1 – agonists of human D2 dopamine receptor (beta-arrestin); activation, % (test concentration not listed); DiscoveRx PathHunter D2 beta-arrestin, luminescence, 90 min; 100% = 57 uM dopamine signal; P14416; actives 0.084% (n = 360,000); in the data active means activation above about 40%; inconclusive means between about 15% and that limit
Target sequence (P14416 whole entry, looked up): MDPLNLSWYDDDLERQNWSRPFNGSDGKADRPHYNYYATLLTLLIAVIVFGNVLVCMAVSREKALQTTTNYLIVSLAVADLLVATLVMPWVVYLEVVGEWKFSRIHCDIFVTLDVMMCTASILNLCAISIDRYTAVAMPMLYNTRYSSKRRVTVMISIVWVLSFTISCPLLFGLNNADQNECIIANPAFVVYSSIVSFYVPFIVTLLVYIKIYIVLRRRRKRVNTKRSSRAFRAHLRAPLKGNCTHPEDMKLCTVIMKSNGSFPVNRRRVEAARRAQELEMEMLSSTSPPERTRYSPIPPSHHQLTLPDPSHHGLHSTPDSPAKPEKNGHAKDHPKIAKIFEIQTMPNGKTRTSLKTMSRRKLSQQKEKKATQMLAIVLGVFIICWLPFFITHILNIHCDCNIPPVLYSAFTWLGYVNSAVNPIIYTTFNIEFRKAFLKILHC
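DiscoveRx PathHunter D2 beta-arrestin cells (2,100/well) attached overnight, then compound-stimulated 90 min at 37 C in HBSS/10 mM HEPES/0.1% Tween-20 buffer; beta-galactosidase complementation read by luminescence after 1 h at ambient temperature. Dopamine 57 uM final (EC100) as control.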
D2 PAM-1 – positively modulates the human D2 dopamine receptor allosterically; potentiation, % at 10 µM; HEK293 T-REx D2, calcium flux, EC20 dopamine potentiation; actives 0.34% (n = 340,000); P14416;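 active means potentiation over 3 SD above the plate norm, cut at about 30% in these data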; further: 0% is about no effect
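Cells plated with tetracycline inducer and held overnight at 30 C; calcium dye loaded 30–90 min at room temperature; baseline taken, compound added and read 180 s; EC20 dopamine then added and read 180 s.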
D2 PAM-2 – human D2 receptor positive allosteric modulation; DiscoveRx D2 beta-arrestin cells, luminescence, 90 min; 100% = 57 uM dopamine signal; AID 624464; actives 0.23% (n = 360,000); potentiation, % (concentration not given with the values); P14416; in the data active means potentiation above about 50%; inconclusive means mostly about 30% to 49%
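PathHunter D2 cells, attached overnight at 37 deg C, received compound in DMSO plus dopamine at EC20 (50 nM final) for 90 min at 37 deg C. Beta-arrestin recruitment was read as luminescence after 1 h with detection reagent at ambient temperature.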
D2 ag-2 – D2 dopamine receptor (human) agonism. activation, % at 2 µM. actives 0.53% (n = 340,000). HEK293 T-REx D2 cells, calcium flux agonist mode;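 active means activation over 3 SD above normal in the single-dose calcium agonist read, cut at about 30% in these data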; further: 0% is about no effect
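Agonism is scored from calcium flux in a force-coupled, inducible HEK293 cell line expressing D2, read kinetically for 180 s after compound addition against dopamine controls.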
D2 antag – D2 dopamine receptor (human) antagonism. HEK293 TREx D2 cells, calcium flux, dopamine EC80. inhibition, % at 10 µM. actives 2% (n = 340,000). AID 485344; in the data active means inhibition above about 30%; inactive means below that, where a call was filed; further: 0% is about no effect
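Cells plated overnight at 30 C with tetracycline; no-wash calcium dye, 30–90 min RT; 10 s baseline; compound pinned; 180 s read; EC80 dopamine added; another 180 s read.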
* = called active by the depositor; ? = inconclusive; · = not tested or not shown. Most compounds without a hit are left out; they make up all but 2.4% or so of the library.

SMILES | D2 ag-1 | D2 PAM-1 | D2 PAM-2 | D2 ag-2 | D2 antag
O=c1cc(-c2ccccc2)c2ccc3c(c2o1)CN(Cc1cccc(Cl)c1)CO3 | · | 12 | · | 0 | ·
Cc1[nH]c(=O)c(C#N)cc1-c1csc(-c2ccccc2)n1 | -2 | -4 | -24 | 1 | 39*
c1ccc(N2CCN(c3nc(-c4cccs4)nc4ccccc34)CC2)cc1 | -3 | 28 | -7 | · | ·
O=C(Oc1ccc(Cl)cc1)N1CCCCC1 | -2 | 0 | -4 | -2 | 8
O=C(O)c1cnn(-c2nc(-c3cccc([N+](=O)[O-])c3)cs2)c1C(F)(F)F | -1 | -5 | 0 | 1 | 31*
COc1cccc(OCCNCc2ccccc2)c1 | -1 | -30 | -13 | 2 | 41*
Cc1cccc(Cc2c(C)nc3c(-c4ccccc4)c(C)[nH]n3c2=O)c1 | · | · | · | -1 | ·
COCCN1C(=O)c2ccc(C(=O)O)cc2C1=O | -2 | 39* | -5 | 0 | -4
COc1ccc(C(c2c(O)cc(C)n(Cc3ccco3)c2=O)N2CCCCC2)cc1OC (stereo not drawn) | · | 1 | · | 0 | ·
CCOc1ccc(C(=O)NCC(c2cccs2)N(C)C)cc1OCC (stereo not drawn) | -2 | -28 | -26 | -1 | 51*
COC(=O)CNC(=O)N1CCN(S(=O)(=O)c2ccc3c(ccn3C)c2)CC1 | · | -2 | · | -1 | ·
c1ccc2c(c1)OCC(CNCC1COc3ccccc3O1)O2 (stereo not drawn) | 1 | -28 | -10 | 37* | 64*
CCOC(=O)c1c(NC(=O)COC(=O)CNC(=O)c2ccc(Cl)cc2Cl)sc(C(=O)N(C)C)c1C | -1 | 32* | -5 | -1 | 9
CCOc1ccccc1NC(=O)NNS(=O)(=O)c1ccc([N+](=O)[O-])cc1 | -4 | 5 | 18 | 0 | -5
COc1cccc(-n2ccnc2SCC(=O)Nc2ccccc2)c1 | -4 | -23 | -32 | 0 | 50*
Clc1ccc(SCCOCCN2CCc3ccccc3C2)cc1 | -3 | -23 | -8 | 0 | 50*
Cc1ccc(C(=O)NCC(=O)NC23CC4CC(CC(C4)C2)C3)cc1 | -5 | -8 | -9 | 30* | 12
ON=C1c2ccccc2-c2ccc(O)cc21 | -6 | · | -18 | · | ·
Cc1ccc(SCC(=O)Nc2ccc(N3CCN(C)CC3)c(F)c2)c(C)c1 | 0 | -17 | 57* | 5 | 3
COc1ccc2oc(C(=O)OCC(=O)Nc3cccc(S(=O)(=O)N4CCOCC4)c3)c(C)c2c1 | 3 | 2 | -1 | 1 | -4
Cc1ccc(-c2nc(CS(=O)CC(=O)NCCN3CCCC3)c(C)o2)cc1 (stereo not drawn) | -5 | -7 | -4 | -1 | -5
O=C(NNC(=O)c1ccncc1)Nc1cccc(C(F)(F)F)c1 | -1 | -3 | -3 | 0 | 3
O=C(C[n+]1ccc2ccccc2c1)Nc1cc(C(F)(F)F)ccc1Cl | -1 | -21 | -33 | 1 | 54*
COc1ccc(CCNC(=O)Cn2ncc3c(C)n(Cc4ccccc4F)c(C)c3c2=O)cc1OC | · | -3 | · | 0 | ·
CCc1cc(C(=O)NCC(c2cccs2)N2CCOCC2)sc1C (stereo not drawn) | -2 | -5 | -38 | 0 | 31*
SMILES | D2 ag-1 | D2 PAM-1 | D2 PAM-2 | D2 ag-2 | D2 antag
CN1CCN(c2ccccc2/C=C2/C(=O)Nc3ccccc32)CC1 | -4 | -26 | -13 | 3 | 37*
Cc1nc2ccc(C(=O)N3CCCC(CO)(Cc4ccc(F)cc4F)C3)cc2nc1C (stereo not drawn) | 2 | -25 | -8 | 1 | 30*
COc1cccc(-c2cn3c(n2)sc2cc(C(=O)NCc4ccccc4F)ccc23)c1 | · | 9 | · | 0 | ·
CCN1CCN(C(=O)c2ccc3c(c2)N(Cc2ccccc2)C(=O)c2ccccc2S3=O)CC1 (stereo not drawn) | -3 | -22 | -15 | 1 | 27
CN1CCN(c2nc(-c3cccs3)nc3ccccc23)CC1 | -6 | -20 | -21 | 0 | 32*
Cc1c(Cl)cccc1N1C(=O)CC(N(O)c2ccccc2)C1=O (stereo not drawn) | 6 | 7 | 55* | 1 | 0
O=C(Nc1ccc(Cl)c(C(F)(F)F)c1)NC1CC2CCCC(C1)N2Cc1ccccc1 (stereo not drawn) | -3 | · | -9 | 1 | 48*
CCCN(CC(=O)Nc1ccccc1C)C(=O)c1ccc(C(=O)c2ccccc2)cc1 | -2 | -2 | -22 | 2 | 43*
O=C(COc1ccc(Br)cc1)NCCNC(=O)c1ccncc1 | -8 | -11 | -16 | 0 | 47*
Cc1cccc(CSc2cn(CC(=O)N3CCOCC3)c3ccccc23)c1 | -1 | 0 | -7 | 0 | 35*
CCOC(=O)c1c(S(=O)(=O)NCCc2cccs2)c(C)n(C)c1C | -6 | 9 | -7 | 0 | -2
COc1cc2c(cc1CNC[C@H]1O[C@@H](n3ccc(N)nc3=O)[C@H](O)[C@@H]1O)OCO2 | -4 | · | 6 | · | ·
COc1ccc(CCNC(=O)CSc2c[nH]c3ccccc23)cc1OC | -3 | -2 | 5 | 0 | -9
COc1cccc(C(=O)N2CCN(CCCc3ccccc3)CC2)c1OC | 3 | -20 | -6 | 24 | 0
Cc1c(N2C(=O)c3ccc4c5c(ccc(c35)C2=O)CC4)c(=O)n(-c2ccccc2)n1C | 6 | 4 | 61* | 0 | -6
CCN(CC)CCNC(=O)c1ccc(NC(=O)c2c(C)nn(-c3ccc(F)cc3)c2Cl)cc1 | -3 | -12 | -16 | 0 | 41*
Cc1c(C(=O)N2CCCCCC2)nnn1-c1nonc1N | -3 | 1 | -21 | 1 | 41*
CCN(CC)c1ccc(NC(=O)c2ccc3c(c2)OCO3)cc1 | -3 | -5 | -4 | -1 | -12
Cc1c(Cl)cccc1NC(=O)CC1SCCNC1=O (stereo not drawn) | -2 | 0 | -5 | 0 | 6
COc1ccc(C)cc1NC(=O)NCc1ccc(F)cc1 | -6 | -20 | -22 | -1 | 53*
Cc1ccc(CN2C3CCCC2CC(NC(=O)c2ccc(F)cc2)C3)cc1 (stereo not drawn) | -2 | -21 | -18 | 0 | 92*
O=C(OC(c1ccccc1)c1nccc2ccccc12)c1cc([N+](=O)[O-])cc([N+](=O)[O-])c1 (stereo not drawn) | ? | 11 | 81* | -1 | 3
